# Assay results reported in article PMC11006913.
# Biological target: T1, NKX2-4 (Homo sapiens, UniProt Q9H2Z4 175-261, P217L)
# T1 sequence: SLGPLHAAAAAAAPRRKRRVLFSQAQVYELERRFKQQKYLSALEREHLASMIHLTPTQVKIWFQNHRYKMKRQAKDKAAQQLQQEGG
# Assay: PBM; 200 nM protein, PBS
# Conditions: dsDNA, one strand shown
row,Sequence,binding signal
1,AACGCTGG,"9.65 upbm affinity estimate (log intensity, higher = more binding, comparable within an allelic series)"
2,CCCTGCAG,"9.9 upbm affinity estimate (log intensity, higher = more binding, comparable within an allelic series)"
3,CTCTTGAA,"12.5 upbm affinity estimate (log intensity, higher = more binding, comparable within an allelic series)"
4,GCCCTTAA,"12 upbm affinity estimate (log intensity, higher = more binding, comparable within an allelic series)"
5,ACCTGCAG,"9.74 upbm affinity estimate (log intensity, higher = more binding, comparable within an allelic series)"
6,CGGTCGTA,"9.63 upbm affinity estimate (log intensity, higher = more binding, comparable within an allelic series)"
7,CGTTTGGC,"9.62 upbm affinity estimate (log intensity, higher = more binding, comparable within an allelic series)"
8,CTACTCAA,"12.1 upbm affinity estimate (log intensity, higher = more binding, comparable within an allelic series)"
9,CCGCCATA,"9.83 upbm affinity estimate (log intensity, higher = more binding, comparable within an allelic series)"
10,ATGTCCGG,"9.39 upbm affinity estimate (log intensity, higher = more binding, comparable within an allelic series)"
11,AGTGGTTC,"11.8 upbm affinity estimate (log intensity, higher = more binding, comparable within an allelic series)"
12,AACGCCAG,"9.74 upbm affinity estimate (log intensity, higher = more binding, comparable within an allelic series)"
13,CCGCTACC,"9.71 upbm affinity estimate (log intensity, higher = more binding, comparable within an allelic series)"
14,CACTCGAG,"12.4 upbm affinity estimate (log intensity, higher = more binding, comparable within an allelic series)"
15,ACGTACTC,"11.8 upbm affinity estimate (log intensity, higher = more binding, comparable within an allelic series)"
16,AGTACTCA,"12.5 upbm affinity estimate (log intensity, higher = more binding, comparable within an allelic series)"
17,CCCGGCCC,"9.77 upbm affinity estimate (log intensity, higher = more binding, comparable within an allelic series)"
18,AGTGCTTA,"12 upbm affinity estimate (log intensity, higher = more binding, comparable within an allelic series)"
19,AAAGCACT,"11.7 upbm affinity estimate (log intensity, higher = more binding, comparable within an allelic series)"
20,GGTCGCCA,"9.68 upbm affinity estimate (log intensity, higher = more binding, comparable within an allelic series)"

row,Sequence,binding signal
1,ATTCTTGA,"11.5 upbm affinity estimate (log intensity, higher = more binding, comparable within an allelic series)"
2,AGCTCGCG,"9.6 upbm affinity estimate (log intensity, higher = more binding, comparable within an allelic series)"
3,CTTGAGGA,"11.9 upbm affinity estimate (log intensity, higher = more binding, comparable within an allelic series)"
4,GTCCCACA,"9.65 upbm affinity estimate (log intensity, higher = more binding, comparable within an allelic series)"
5,ATCGGAGC,"9.93 upbm affinity estimate (log intensity, higher = more binding, comparable within an allelic series)"
6,CGATCGCA,"9.9 upbm affinity estimate (log intensity, higher = more binding, comparable within an allelic series)"
7,CAGTGCGC,"9.85 upbm affinity estimate (log intensity, higher = more binding, comparable within an allelic series)"
8,CTTCTCAA,"11.7 upbm affinity estimate (log intensity, higher = more binding, comparable within an allelic series)"
9,GCACTCGA,"12.5 upbm affinity estimate (log intensity, higher = more binding, comparable within an allelic series)"
10,AGGCGGGC,"9.12 upbm affinity estimate (log intensity, higher = more binding, comparable within an allelic series)"
11,GCGAGCCA,"9.74 upbm affinity estimate (log intensity, higher = more binding, comparable within an allelic series)"
12,CGCCCTGA,"9.84 upbm affinity estimate (log intensity, higher = more binding, comparable within an allelic series)"
13,CCCGCAGG,"8.95 upbm affinity estimate (log intensity, higher = more binding, comparable within an allelic series)"
14,CCAGAGAC,"9.71 upbm affinity estimate (log intensity, higher = more binding, comparable within an allelic series)"
15,ACGCAGTG,"9.7 upbm affinity estimate (log intensity, higher = more binding, comparable within an allelic series)"
16,CCGGTCGC,"9.53 upbm affinity estimate (log intensity, higher = more binding, comparable within an allelic series)"
17,CATCGCGA,"9.66 upbm affinity estimate (log intensity, higher = more binding, comparable within an allelic series)"
18,GTCAAGGA,"11.7 upbm affinity estimate (log intensity, higher = more binding, comparable within an allelic series)"
19,GATCGGCC,"9.8 upbm affinity estimate (log intensity, higher = more binding, comparable within an allelic series)"
